Data from PubChem BioAssay (EPA / NIEHS).
Values joined by “and” are separate entries in the source; they are usually repeats but may differ in a detail not shown here. Equal entries are not always repeated. Inconclusive results are not listed. The source holds several records for some structures; these can differ, active in one and inactive in another. Active and inactive are the calls of the source. The calls were made as follows, unless noted: active = hit-call score of the fitted dose curve at least 0.9, where 1 is the maximum; inactive = score below 0.9.

Legend:
[1] = read-out: E-selectin (Homo sapiens) (UniProt P16581); test: BSK_IMphg_ESelectin: BioMAP Diversity Plus: IMphg Assay for Eselectin Biomarker Activity (AID 2284291); settings: primary human endothelial cells with macrophages
Procedure, shortened: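 Human venular endothelial cell–macrophage co-culture, E-selectin measured by ELISA 24 h after chemical dosing. Signal fitted in the positive direction against DMSO as negative control and baseline.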

[2] = BSK_IMphg_SRB: Viability Assessment in the BioMAP Diversity Plus: IMphg Assay (AID 2284292); settings: primary human endothelial cells with macrophages;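 also: measured one day after compound addition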
Procedure, shortened: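 Human venular endothelial cells with macrophages, 24 h after chemical dosing; total protein by 0.1% SRB staining after 10% TCA fixation, read at 560 nm. Positive-direction fitting versus DMSO baseline.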

[3] = read-out: Macrophage colony-stimulating factor (MCSF), CSF1 (gene 1435); test: BSK_IMphg_MCSF: BioMAP Diversity Plus: IMphg Assay for Macrophage colony-stimulating factor (MCSF) Biomarker Activity (AID 2284293); settings: primary human endothelial cells with macrophages
Procedure, shortened: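 Co-culture of human venular endothelial cells and macrophages, 24 hours of chemical exposure. M-CSF quantified by ELISA, with parallel SRB total-protein staining for cytotoxicity; activity fitted relative to DMSO.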

[4] = read-out: Interleukin-10 (IL10), IL10 (gene 3586); test: BSK_IMphg_IL10: BioMAP Diversity Plus: IMphg Assay for Interleukin-10 (IL10) Biomarker Activity (AID 2284294); settings: primary human endothelial cells with macrophages
Procedure, shortened: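 Human venular endothelial cells cocultured with macrophages, dosed 24 h; IL-10 measured by ELISA, activity relative to DMSO. Cytotoxicity assessed in parallel cultures by sulforhodamine B total-protein staining.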

[5] = BSK_IMphg_SRB.Mphg: Macrophage Viability Assessment in the BioMAP Diversity Plus: IMphg Assay (AID 2284295); settings: primary human endothelial cells with macrophages
Procedure, shortened: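 Venular endothelial cells co-cultured with macrophages, read 24 h after dosing. Total protein measured by 0.1% SRB staining after 10% TCA fixation, absorbance at 560 nm. Fitted in positive direction against DMSO baseline.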

[6] = IUF_NPC2c_oligodendrocyte_migration_120hr: Leibniz Research Institute for Environmental Medicine (IUF) 120-hour Neural Progenitor Cell Migration Assay for Oligodendrocyte Migration (NPC2c) (AID 2284297);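 also: O4-positive oligodendrocyte migration distance divided by radial glia migration distance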
Procedure, shortened: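 Human fetal cortex-derived neural progenitor spheres (0.3 mm) were plated on poly-D-lysine/laminin in N2 differentiation medium and exposed to 7 concentrations for 120 h, with half-medium renewal at day 3. Oligodendrocyte migration distance was normalized to radial glia migration, relative to DMSO.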

[7] = IUF_NPC2a_radial_glia_migration_120hr: Leibniz Research Institute for Environmental Medicine (IUF) 120-hour Neural Progenitor Cell Migration Assay for Radial Glia Migration (NPC2a) (AID 2284298)
Procedure, shortened: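 Single 0.3 mm primary human fetal-cortex (GW 16-19) NPC spheres were plated on poly-D-lysine/laminin in N2 differentiation medium and exposed from day 0 for 120 h, half-medium refreshed day 3. Migration distance came from Hoechst nuclei-density imaging, relative to DMSO.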

[8] = IUF_NPC2a_radial_glia_migration_72hr: Leibniz Research Institute for Environmental Medicine (IUF) 72-hour Neural Progenitor Cell Migration Assay for Radial Glia Migration (NPC2a) (AID 2284299)
Procedure, shortened: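 Primary hNPC spheres, fetal brain GW 16-19, on PDL/laminin; DMEM/F12 3:1 + 1% N2. Compound dosed day 0, 7 conc. + SC, half-medium refresh day 3. 72 h brightfield, migration distance core-to-front (um), 4 directions averaged.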

[9] = IUF_NPC2b_neuronal_migration_120hr: Leibniz Research Institute for Environmental Medicine (IUF) 120-hour Neural Progenitor Cell Migration Assay for Neuron Migration (NPC2b) (AID 2284300)
Procedure, shortened: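 Primary human fetal cortex neural progenitor spheres (0.3 mm) plated on poly-D-lysine/laminin in N2 differentiation medium, exposed 120 h with half-medium refresh at day 3. TUBB3-stained neuron distance from sphere core, normalized to radial glia migration, versus DMSO.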

[10] = IUF_NPC3_neuronal_differentiation_120hr: Leibniz Research Institute for Environmental Medicine (IUF) 120-hour Neuronal Differentiation Assay (NPC3) (AID 2284301)
Procedure, shortened: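 Primary human fetal neural progenitor spheres (GW 16-19, 0.3 mm) plated on poly-D-lysine/laminin in N2 medium, exposed from day 0 for 120 h with half-medium refresh at day 3. TUBB3+ cells as percent of Hoechst nuclei in migration area; DMSO baseline.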

[11] = IUF_NPC4_neurite_length_120hr: Leibniz Research Institute for Environmental Medicine (IUF) 120-hour Neuronal Morphology Assay for Neurite Length (NPC4) (AID 2284302)
Procedure, shortened: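 Human fetal cortex (GW 16-19) neural progenitor spheres, 0.3 mm, were plated on poly-D-lysine/laminin in N2 differentiation medium and exposed from day 0 for 120 h, half-feeding at day 3. Mean TUBB3+ neurite length (µm) came from skeletonized images, relative to DMSO.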

[12] = IUF_NPC5_oligodendrocyte_differentiation_120hr: Leibniz Research Institute for Environmental Medicine (IUF) 120-hour Oligodendrocyte Differentiation Assay (NPC5) (AID 2284304; active = hit-call score of the fitted dose curve at least 0.9, where 1 is the maximum;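 also: primary human fetal neural progenitor spheres plated to migrate and differentiate; share of O4-positive cells among Hoechst nuclei found by CNN image analysis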)
Procedure, shortened: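 Primary human fetal (GW 16-19) neural progenitor spheres (0.3 mm) plated on poly-D-lysine/laminin in N2 differentiation medium, exposed from day 0 for 120 h with half-medium refresh at day 3; O4-positive cells as percent of Hoechst nuclei, CNN-identified, versus DMSO.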

[13] = IUF_NPC4_neurite_area_120hr: Leibniz Research Institute for Environmental Medicine (IUF) 120-hour Neuronal Morphology Assay for Neurite Area (NPC4) (AID 2284305; active = hit-call score of the fitted dose curve at least 0.9, where 1 is the maximum)
Procedure, shortened: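 Human fetal cortex-derived neural progenitor spheres (0.3 mm, GW 16-19) plated on poly-D-lysine/laminin in N2 differentiation medium and exposed from day 0 for 120 h across 7 concentrations plus solvent control. Neurite area is mean pixel area per TUBB3-positive neuron via skeletonization, analysed relative to DMSO.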

[14] = IUF_NPC2-5_cytotoxicity_72hr: Cytotoxicity Assessment at 72 hours in the Leibniz Research Institute for Environmental Medicine (IUF) Neural Progenitor Cell Migration and Differentiation Assay for Cytotoxicity (NPC2-5) (AID 2284306; active = hit-call score of the fitted dose curve at least 0.9, where 1 is the maximum;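 also: LDH release into supernatant measured by resorufin fluorescence marking membrane damage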)
Procedure, shortened: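 Human fetal (GW 16-19) neural progenitor spheres, 0.3 mm, plated on poly-D-lysine/laminin in N2 differentiation medium and exposed from day 0 to 7 concentrations plus solvent control (DMSO ≤0.1%). LDH-dependent resazurin-to-resorufin fluorescence in supernatant at 72 h.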

[15] = IUF_NPC2-5_cytotoxicity_120hr: Cytotoxicity Assessment at 120 hours in the Leibniz Research Institute for Environmental Medicine (IUF) Neural Progenitor Cell Migration and Differentiation Assay (NPC2-5) (AID 2284307; active = hit-call score of the fitted dose curve at least 0.9, where 1 is the maximum)
Procedure, shortened: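 Human fetal neural progenitor spheres (0.3 mm, GW 16-19 cortex) were plated on poly-D-lysine/laminin in N2 differentiation medium and exposed for 120 h, with half-medium refresh at day 3. LDH release into supernatant was read by resorufin fluorescence.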

[16] = IUF_NPC2-5_cell_number_120hr: Cell Number Assessment at 120 hours in the Leibniz Research Institute for Environmental Medicine (IUF) Neural Progenitor Cell Migration and Differentiation Assay (NPC2-5) (AID 2284308);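 also: count of Hoechst-stained nuclei in migration zone around plated human neural progenitor spheres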
Procedure, shortened: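 Primary human fetal neural progenitor spheres (GW 16-19, 0.3 mm) plated on poly-D-lysine/laminin in N2 differentiation medium, exposed from day 0 for 120 h with half-medium refresh at day 3; Hoechst-positive nuclei counted in migration area versus DMSO control.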

[17] = IUF_NPC2-5_viability_120hr: Viability Assessment at 120 hours in the Leibniz Research Institute for Environmental Medicine (IUF) Neural Progenitor Cell Migration and Differentiation Assay (NPC2-5) (AID 2284312)
Procedure, shortened: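 Human fetal (GW 16-19) neural progenitor spheres of 0.3 mm were plated on poly-D-lysine/laminin in N2 differentiation medium and exposed from day 0 for 120 h, with half-medium refresh at day 3. Viability was read as alamar blue resazurin-to-resorufin fluorescence against DMSO.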

Measured: AC50

Sequence of E-selectin (Homo sapiens) (P16581 whole entry, looked up): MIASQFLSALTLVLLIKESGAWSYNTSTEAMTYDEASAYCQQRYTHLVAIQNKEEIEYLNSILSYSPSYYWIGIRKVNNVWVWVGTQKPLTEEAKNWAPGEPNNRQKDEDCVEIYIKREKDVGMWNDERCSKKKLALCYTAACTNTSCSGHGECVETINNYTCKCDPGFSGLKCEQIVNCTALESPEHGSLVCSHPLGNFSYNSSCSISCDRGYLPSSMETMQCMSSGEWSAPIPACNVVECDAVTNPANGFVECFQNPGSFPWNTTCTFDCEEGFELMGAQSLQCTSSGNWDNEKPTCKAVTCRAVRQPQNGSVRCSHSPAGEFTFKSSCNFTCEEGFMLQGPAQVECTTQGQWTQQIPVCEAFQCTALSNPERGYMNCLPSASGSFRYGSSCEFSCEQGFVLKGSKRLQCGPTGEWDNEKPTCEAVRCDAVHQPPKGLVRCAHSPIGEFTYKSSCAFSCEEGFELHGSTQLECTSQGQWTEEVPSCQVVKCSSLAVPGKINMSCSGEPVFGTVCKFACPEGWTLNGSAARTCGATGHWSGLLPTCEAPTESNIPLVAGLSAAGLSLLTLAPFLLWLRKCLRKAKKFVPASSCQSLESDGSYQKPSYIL

C[N+](C)(C)CCCNS(=O)(=O)C(F)(F)C(F)(F)C(F)(F)C(F)(F)C(F)(F)C(F)(F)C(F)(F)C(F)(F)F
active: [1] 30 µM | [2] 34.3 µM and 42.3 µM | [4] 41 µM and 36.9 µM | [5] 46.2 µM and 30 µM
inactive: [1] | [3]

O=C(O)C(F)(F)C(F)(F)C(F)(F)C(F)(F)C(=O)O
inactive: [1] | [2] | [3] | [4] | [5]

Cc1c(C(=O)c2c[nH]n(C)c2=O)ccc(S(C)(=O)=O)c1C1=NOCC1
inactive: [6] | [7] | [8] | [9] | [10] | [11] | [12] | [13] | [14] | [15] | [16] | [17]

CCCCNS(=O)(=O)c1ccccc1
inactive: [6] | [7] | [8] | [9] | [10] | [11] | [12] | [13] | [14] | [15] | [16] | [17]
